Test results as given in PubChem BioAssay AID720624 (Broad Institute, 2013).
Measured potencies and affinities stand elsewhere. Inconclusive results are not listed. Active and inactive are the calls of the source.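 Rule for the calls: active = viability loss with half-maximal concentration at most twice the top valid dose, at 8, 24 and 48 hours; inconclusive = timepoint results disagree; inactive = inactive at all three timepoints.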

Test: cytotoxicity in SNB-75 CNS cells – cell-based, CellTiter-Glo ATP luminescence, several timepoints, dry powder, mechanism study for HRAS target identification, late-stage follow-up (AID 720624)
Settings: SNB-75 viability, 8-48 h; series mostly up to 35 µM

Cc1onc(C(=O)N2CCN(C(c3ccncc3)c3ccncc3)CC2)c1[N+](=O)[O-]
outcome: inactive
